Measured values from PubChem BioAssay (NCI).
This is part of a sample that, as a whole, favours compounds with a hit. Of some 83,000 tested, about 20% had one in any assay.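 Testing used 96-well plates and a 48-hour single-concentration exposure. Example: -40 means 40% of the starting cells died.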 Unmarked numbers belong to inactive results. Active and inactive are the calls of the source. How the source made its calls: active means growth percent below 10; inactive means the rest.

Test system: MOLT-4 leukemia
Assay: NCI-60 one-dose screen, 48 h (100 = growth as untreated, 0 = no growth, -100 = all killed)
Details: 10 µM unless noted

| Compound | growth |
| --- | --- |
| CCN(CC)CC(=O)Nc1cccc(C(=O)OC(C)C)c1 | 96.2% |
| CCCCOC(=O)c1ccc(NC(=O)C(C)N2CCOCC2)cc1 (centres undefined) | 94.9% |
| CN1C[C@@H](c2ccc(Cl)cc2)[C@]2(NC(=S)N(c3ccc(F)c(Cl)c3)C2=O)[C@@]12C(=O)NC1C=CC(Cl)=C[C@H]12 (some centres undefined) | 3.29% (active) |
| OC(CBr)c1ccnc2ccccc12 (centres undefined) | 93.8% |
| CCCCNCC(=O)Nc1ccc(C(=O)OCC)cc1 | 80.7% |
| Nc1nc(Nc2ccc(Cl)cc2)nn1S(=O)(=O)c1ccc(-c2ccc(F)cc2)cc1 | 74.5% |
| CCCCCOC(=O)c1cccc(NC(=O)CN(CC)CC)c1 | 87.5% |
| N#Cc1c(N)n2c(nc1=Nc1ccc(Cl)cc1)sc1cc(Cl)ccc12 | 27.8% |
| CCN(CC)CCOC(=O)Nc1ccccc1Cl | 94.7% |
| CCN(CC)c1ccc(Nc2ccc(CC(=O)c3ccccc3)cc2)cc1 | 102% |
| O[C@H]1CO[C@H]2[C@@H]1OC[C@@H]2Oc1ccc(Nc2nc(Nc3ccc(F)c(Cl)c3)ncc2F)cc1Cl | 103% |
| CS(=O)(=O)c1ccc(-c2nc3cc(Cl)ccc3n2CC(=O)N/N=C/c2ccc(Cl)cc2)cc1 | 12.6% |
| COc1cc2c(cc1OC)-c1ccc3cc4c(cc3c1N(CCN(C)C)C2)OCO4 | 0.14% (active) |
| CC[C@]1(O)C[C@H]2CN(CCc3c([nH]c4ccccc34)[C@@](C(=O)OC)(c3cc4c(cc3OC)N(C=O)[C@H]3[C@@](O)(C(=O)OC)[C@H](OC(C)=O)[C@]5(CC)C=CCN6CC[C@]43[C@@H]65)C2)C1 | 5.04% (active) |
| CCN(CC)CCCC(C)NCc1ccccc1 (centres undefined) | 110% |
| CCOC(=O)c1ccc(NC(=O)CCCN(CC)CC)cc1 | 95.7% |
| CCC(C)NCc1ccccc1 (centres undefined) | 93.5% |
| CCCNCC(=O)Nc1ccc(C(=O)OC(C)(C)CC)cc1 | 89.7% |
| O=C(Nc1ccccc1Cl)OCCN1CCOCC1 | 92.3% |
| O=C1N(c2ccccc2)C(=S)N[C@]12[C@H](c1ccccc1)C1CCCN1[C@]21C(=O)NC2C=CC(Cl)=C[C@H]21 (some centres undefined) | 79% |

| Compound | growth |
| --- | --- |
| CCOC(=O)c1c(C)nc2c(c1N)/C(=C/c1ccc(OC)cc1)C(=O)N2Cc1ccc(F)cc1 | 1.64% (active) |
| COc1ccc(C2CC(c3cnccn3)=NN2)cc1OC (centres undefined) | 72% |
| COc1cc2c(cc1OC)-c1ccc3cc4c(cc3c1N(CCCN(C)C)C2)OCO4 | 8.66% (active) |
| CCCCCOC(=O)c1ccc(NC(=O)CNCC(C)C)cc1 | 86.5% |
| COc1cc(-c2cccc([N+](=O)[O-])c2)c(-c2nc(-c3ccccc3)c(-c3ccccc3)n2C2CC2)cc1OC | 25.9% |
| N=C(N)c1ccc(-c2ccc(-c3ccc(Cl)cc3Cl)o2)nc1 | 1.62% (active) |
| COc1cc(C(=O)/C=C/c2c(-c3ccc(F)cc3)nc3ncccn23)cc(OC)c1OC | 50.7% |
| N#Cc1cnn2c(-c3ccc(Cl)cc3)nc(NC3CC3)nc12 | 80.1% |
| COc1cc(-c2ccc(-c3ccc(C(=N)N)nc3)s2)cc(OC)c1OC | 23.8% |
| COc1cc2c(cc1OC)-c1ccc3cc4c(cc3c1N(CCCN1CCCCC1)C2)OCO4 | 6.01% (active) |
| COc1cccc(CCC2CCCN(c3cc(C)nc(N)n3)C2)c1 (centres undefined) | 27.5% |
| N#Cc1c(N)n2c(nc1=Nc1ccc([N+](=O)[O-])cc1)sc1cc(Cl)ccc12 | 93.4% |
| CCCc1cc(=O)oc2c3c(c4c(c12)OC(C)(C)C=C4)O[C@@H](C)[C@H](C)C3=O | 69.1% |
| Cc1ccc(Nc2ccc(Nc3ccc(C)cc3S(=O)(=O)O)c3c2C(=O)c2ccccc2C3=O)c(S(=O)(=O)O)c1 | 116% |
| O=C(NC1CCOCC1)c1ccc2c(c1)CN(c1ncc(Cc3cccc(-n4cccn4)c3)s1)CC2 | 40.3% |
| O=S(=O)(Cc1ccccc1)c1nc2ccccc2s1 | 14.1% |
| COc1cc2c(=O)n(CCCn3ccnc3)c3c4cc5c(cc4ccc3c2cc1OC)OCO5 | 3.68% (active) |
| CN(C)c1ccc(-c2cc(-c3ccc(Nc4nc(Nc5ccccc5)nc(Nc5ccc(Cl)cc5)n4)cc3)nc(N)n2)cc1 | -4.17% (active) |
| CCOC(=O)c1c(C)[nH]c(C(=O)CCC(=O)OC)c1C | 93% |
